Assay results: PubChem BioAssay (NCI)
“And” between values parts separate entries of the source, which are not always exact repeats. Equal entries are not always repeated. This is part of a sample that, as a whole, favours compounds with a hit. Of some 83,000 tested, about 20% had one in any assay.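 Cell lines were cultured in 96-well plates, exposed to a single compound concentration, and assessed for percent growth 48 hours later.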 More than one record can exist for a structure, and the calls need not agree. The source made the active and inactive calls.

Tested on: NCI/ADR-RES ovarian
Test: NCI-60 one-dose screen, 48 h (100 = growth as untreated, 0 = no growth, -100 = all killed)
Conditions: 10 µM
Experimental: Growth inhibition of the NCI/ADR-RES human […] tumor cell line is measured as a screen for anti-cancer activity. Cells are grown in 96 well plates and exposed to the test compound for 48 hours. Compounds are tested at a single concentration, which is 10^-5 M for most compounds. The reported endpoint is percent growth (GI% or GIPRCNT), where numbers from 0 - 100% represent growth inhibition, and numbers from -100% - 0 represent cell death. For example, a value of 40 represents 60% growth inhibition. A value of 0 means no net growth occurred over the course of the experiment. A value of -40 indicates 40% of cells at the beginning of the experiment died by the end of the experiment. A value of -100 means all cells are dead at the end of the experiment.
NCI-60 Human Tumor Cell Lines Screen was performed using the standard one-dose NCI protocol, which is described in more detail at https://dtp.cancer.gov/discovery_development/nci-60/default.htm.
Compounds with GIPRCNT values below 10 were considered active. Activity score was based on GIPRCNT using the following formula: […]
Score is 0 for GIPRCNT values of 100 or above, 50 for GIPRCNT values of 0, and 100 for GIPRCNT values of -100.

| SMILES | growth |
| --- | --- |
| CC1=C(CN(O)C(N)=O)C2=C(C)C3(CC3)[C@](C)(O)C(=O)C2=C1 | 15.9% (inactive) |
| CN1C(=O)[C@]23SSC1(C)C(=O)N2[C@H]1Nc2ccccc2C1([C@@]12c4ccccc4N[C@@H]1N1C(=O)C4(C)SS[C@]1(C(=O)N4C)[C@H]2O)[C@@H]3O (stereo not given in full) | -19.4% (active) |
| CC1=C(CCC=NNC(N)=O)C2=C(C)C3(CC3)[C@@](C)(O)C(=O)C2=C1 | -18.1% (active) |
| CC1=C(CN(O)C(N)=O)C2=C(C)C3(CC3)[C@@](C)(O)C(=O)C2=C1 | -5.11% (active) |
| C/C=C/CC(C)C(O)[C@H](NC(=O)[C@@H]1CCCN1C(=O)C(C)(C)NC(=O)CCCCCCCCC)C(=O)NC(C)(C)C(=O)N[C@@H](CCC(N)=O)C(=O)N[C@H](CCC(N)=O)C(=O)NC(C)(C)C(=O)NC(C)(C)C(=O)N[C@@H](CCC(N)=O)C(=O)N[C@H](CC(C)C)C(=O)N[C@H](CO)CC(C)C (stereo not given in full) | 51.1% (inactive) and 4.23% (active) |
| CCCCCCCCCC(=O)N[C@@](C)(CC)C(=O)N1CCC[C@H]1C(=O)N[C@@H](CC(C)C)C(=O)N[C@@](C)(CC)C(=O)N[C@@H](CCC(N)=O)C(=O)N[C@H](CCC(N)=O)C(=O)NC(C)(C)C(=O)NC(C)(C)C(=O)N[C@@H](CCC(N)=O)C(=O)N[C@H](CC(C)C)C(=O)N[C@H](CO)CC(C)C | -82.9% (active) and -77% (active) |
| CC(C)(O)/C=C/C(=O)[C@](C)(O)[C@H]1[C@H](O)C[C@@]2(C)[C@H]3CC=C4[C@@H](C[C@H](O)C(=O)C4(C)C)[C@]3(C)C(=O)C[C@]12C | 24.7% (inactive) |
| COc1cc(C)c(-c2ccc(OC)c(=O)cc2C)c(OC)c1OC | -11.5% (active) and 107% (inactive) |
| COc1cc2c(O[C@@H]3OC[C@H](OC(C)=O)[C@H](OC(C)=O)[C@H]3O)c3c(c(-c4ccc5c(c4)OCO5)c2cc1OC)C(=O)OC3 | 37.7% (inactive) |
| COc1cc2c(cc1OC)[C@@H]1N(CC2)C(=O)c2ccccc2[C@@]1(C)C(=O)O | 106% (inactive) |
| CC1=C2C(=O)[C@](C)(CO)C=C2C(=O)[C@](C)(O)C12CC2 | 5.56% (active) |
| CC1=C[C@H]2O[C@@H]3C[C@@H](O)[C@](C)([C@@]2(C)CC1)[C@@]31CO1 | 36.1% (inactive) |
| CC(C)=CCc1c2c(c(O)c3c1O[C@]14C(=C[C@@H]5C[C@H]1C(C)(C)O[C@@]4(C/C=C(/C)C(=O)O)C5=O)C3=O)C=CC(C)(C)O2 | 4.39% (active) |
| Cc1ccc(CNc2nc3ccc(OC/C(=C/F)CN)cc3o2)cn1 | 102% (inactive) |
| O=C(CCCc1ccc(N(CCCl)CCCl)cc1)OCc1ccccc1 | 93.9% (inactive) |
| CC1=C[C@H]2O[C@@H]3C[C@H]4OC(=O)/C=C\C=C\[C@H]([C@@H](C)O)OCC/C(C)=C/C(=O)OC[C@@]2(CC1)[C@]4(C)[C@]31CO1 | -20% (active) |
| CC(=O)O[C@@H]1[C@@H]2O[C@H]2[C@@](C)(O)C(=O)[C@@H](C)C/C=C/[C@H]2[C@@H]3O[C@]3(C)[C@@H](C)C3[C@H](Cc4ccccc4)NC(=O)[C@@]312 (stereo not given in full) | 82% (inactive) |
| C/C=C\C(=O)O[C@@H]1CC2O[C@@H]3C=C(C)C(=O)C[C@]3(C)[C@]1(C)[C@]21CO1 | -3.97% (active) |
| COc1cc2c(O[C@@H]3OC[C@H](O)[C@H](O)[C@H]3O)c3c(c(-c4ccc5c(c4)OCO5)c2cc1OC)C(=O)OC3 | 90.1% (inactive) |
| C/C=C/CC(C)C(O)[C@H](NC(=O)[C@@H]1CCCN1C(=O)C(C)(C)NC(=O)CCCCCCCCC)C(=O)N[C@@](C)(CC)C(=O)N[C@@H](CCC(N)=O)C(=O)N[C@H](CCC(N)=O)C(=O)NC(C)(C)C(=O)N[C@@](C)(CC)C(=O)N[C@@H](CCC(N)=O)C(=O)N[C@H](CC(C)C)C(=O)N[C@H](CO)CC(C)C (stereo not given in full) | 106% (inactive) and -38.7% (active) |

| SMILES | growth |
| --- | --- |
| N#Cc1c(-n2c(Br)c(Br)c3cc(Br)ccc32)[nH]c2c(Br)cc(Br)cc12 | -2.1% (active) |
| C/C=C/CC(C)C(O)[C@H](NC(=O)[C@@H]1CCCN1C(=O)C(C)(C)NC(=O)CCCCCCCCC)C(=O)N[C@@](C)(CC)C(=O)N[C@@H](CCC(N)=O)C(=O)N[C@H](CCC(N)=O)C(=O)NC(C)(C)C(=O)NC(C)(C)C(=O)N[C@@H](CCC(N)=O)C(=O)N[C@H](CC(C)C)C(=O)N[C@H](CO)CC(C)C (stereo not given in full) | 19.7% (inactive) and 35.4% (inactive) |
| C=C1[C@@H](C)C2[C@H](Cc3ccccc3)NC(=O)[C@]23[C@H](OC(C)=O)/C=C/[C@@](C)(O)C(=O)[C@@H](C)C/C=C/[C@H]3[C@@H]1O (stereo not given in full) | 98.5% (inactive) |
| CC1=C2C(=C[C@@](C)(COC(=O)c3ccc(S(=O)(=O)F)cc3)[C@@H]2OC(=O)c2ccc(S(=O)(=O)F)cc2)C(=O)[C@](C)(O)C12CC2 | 9.12% (active) |
| CC(=O)O[C@@H]1C[C@H]2O[C@@H]3C=C(C)CC[C@]3(C)[C@]1(C)[C@]21CO1 | 14.6% (inactive) |
| CC1=C[C@H]2O[C@@H]3C[C@H]4OC(=O)/C=C\C=C\[C@H]([C@@H](C)O)OCC[C@@H](C)[C@H](O)C(=O)OC[C@@]2(CC1)[C@]4(C)[C@]31CO1 | -24.9% (active) |
| CC1=C2C(=C[C@@](C)(COC(=O)c3ccc(S(=O)(=O)F)cc3)[C@@H]2O)C(=O)[C@](C)(O)C12CC2 | -3.75% (active) |
| C[C@@H]1CCC/C=C/[C@H]2C[C@@H](O)C[C@@H]2[C@@H](O)/C=C/C(=O)O1 | 9.17% (active) |
| CC1=C2C(=C[C@@](C)(C=O)[C@@H]2O)C(=O)[C@](C)(O)C12CC2 | 1.41% (active) |
| COC(=O)[C@H]1[C@@H](O)[C@@]2(O)c3c(OC)cc(OC)cc3O[C@@]2(c2ccc(OC)cc2)[C@@H]1c1ccccc1 | 0.819% (active) |
| C/C=C/CC(C)C(O)[C@H](NC(=O)[C@@H]1CCCN1C(=O)C(C)(C)NC(=O)CCCCCCC)C(=O)N[C@@](C)(CC)C(=O)N[C@@H](CCC(N)=O)C(=O)N[C@H](CCC(N)=O)C(=O)NC(C)(C)C(=O)NC(C)(C)C(=O)N[C@@H](CCC(N)=O)C(=O)N[C@H](CC(C)C)C(=O)N[C@H](CO)CC(C)C (stereo not given in full) | 106% (inactive) and 48.9% (inactive) |
| CN(CCF)/N=N/c1nc[nH]c1C(N)=O | 32.5% (inactive) |
| NC1CCc2cc(O)c(O)cc2C1 (stereo not given) | 85.6% (inactive) |
| CC1=C2C(=C[C@@](C)(COS(C)(=O)=O)[C@@H]2O)C(=O)[C@](C)(O)C12CC2 | 0.993% (active) |
| COC1[C@@H]2C[C@H]3C(C)(C)O[C@@](C/C=C(/C)C(=O)O)(C2=O)[C@]32Oc3c(CC=C(C)C)c4c(c(O)c3C(=O)[C@H]12)C=CC(C)(C)O4 (stereo not given in full) | -10.9% (active) |
| C[C@@H]1C[C@H]2C(=O)O[C@@H](C)C(NC(=O)[C@H](Cc3cc(F)cc(F)c3)NC(=O)Nc3ccc(OS(=O)(=O)F)cc3)C(=O)N3CCC[C@H]3C(=O)N3CCO[C@H](C)[C@H]3C(=O)N[C@@H](CO)C(=O)N2C1 (stereo not given in full) | 99.2% (inactive) |
| CCC(C)[C@H]1C(=O)O[C@H](C(C)C)C(=O)N(C)[C@@H](C(C)C)C(=O)O[C@H](C(C)C)C(=O)N(C)[C@@H](C(C)C)C(=O)O[C@H](C(C)C)C(=O)N1C (stereo not given in full) | 5.25% (active) |
| COc1cccc2c1cc([N+](=O)[O-])c1c(C(=O)O)cc3c(c12)OCO3 | 107% (inactive) |
| COc1cc(OC)c(S(=O)(=O)N(CCCl)CCCl)cc1C(=O)/C=C/c1ccc(Cl)cc1 | 52.3% (inactive) |
| N#Cc1nc(-c2ccccc2)oc1N1CCC(S(=O)(=O)F)CC1 | 104% (inactive) |
